Measured values as given in PubChem BioAssay AID1347165 (National Center for Advancing Translational Sciences (NCATS), 2019).
About 5,700 (2.6%) of roughly 220,000 compounds were called active. Where a call stands in place of a potency, no number is given. Not shown: some 18% with an inconclusive outcome. Calls come from the whole dose curve; as a rule, active = well fitted inhibition curve with a large enough effect; inconclusive = small, poorly fitted or top-dose-only effect; inactive = no such curve, though single readings can be large or run the other way. Many of the other results were omitted from the sample, so actives are more common in it than they were.

biological target: Lysine-specific demethylase 5B (Homo sapiens) (UniProt Q9UGL1); assay: Primary screen for KDM5B Histone Demethylases FDH-coupled qHTS; conditions: FDH-coupled NADH fluorescence (FDH is formaldehyde dehydrogenase); series mostly up to 57.7 µM; note: nearly all actives have a fitted effect of over 70% in size
Source text: Assay Submitter (PI): Qin Yan, Ph.D. (Yale University) and Xiaodong Cheng, Ph.D. (MD Anderson) This project was funded as part of the NCI NEXT Program and Chemical Biology Consortium (CBC) The histone demethylases, KDM5A and KDM5B catalyze the demethylation of lysine 4 on histone H3 (H3K4me3/2). They are overexpressed in a variety of cancers and have been implicated in cancer cell growth, metastasis, drug resistance, and tumor growth. KDM5A is amplified and overexpressed in breast and gastric cancer; and is translocated in leukemia. While KDM5B is highly expressed in human mammary tumors and breast cancer cell lines, but not in normal adult breast tissue. Moreover, knockdown of KDM5B leads to upregulation of tumor suppressor genes, including BRCA1. The goal of this project is to employ qHTS to identify selective small molecule inhibitors of KDM5A/B demethylase activity to better understand the role of KDM5 in cancer and to develop novel therapies. We employed an FDH-coupled assay previously reported by Sakurai et al. to monitor in vitro KDM5 demethylase activity. Compounds showing dose response inhibition are re-acquired, validated, and tested for non-specific interference with the formaldehyde dehydrogenase (FDH) counterscreen. True inhibitors are validated using an AlphaLisa secondary screen, which employs an H3K4(me2-1)-specific antibody to monitor demethylation of a biotin-tagged H3K4(me3) peptide substrate. Inhibitors are profiled against KDM4A and KDM6A AlphaLisa counterscreens to determine level of demethylase specificity; and against the TruHits counterscreen to eliminate non-specific inhibitory activity on the AlphaLISA detection method. Selective inhibitors identified from the primary and secondary screening are tested in cells using immunofluorescence to monitor global H3K4 tri-methylation as a measure of KDM5A/B inhibition. Early Translation Branch (ETB) National Center for Advancing Translational Sciences (NCATS), Rockville, MD National Institute of Health (NIH), Bethesda, Maryland [1] Sakurai, M et al. A miniaturized screen for inhibitors of Jumonji histone demethylases. Mol Biosyst. 2010 Feb;6(2):357-64. doi: 10.1039/b912993f. Epub 2009 Oct 8.
Materials: 1536-well Black, solid bottom, medium binding assay plate is purchased from Greiner Bio-one. The enzymes (KDM5B) and substrate (H3K4me3/2) are provided by the principal investigators. The buffer for this assay is composed of 50mM HEPES at pH 7.5 with 0.01% Tween-20. FDH coupled Demethylase qHTS protocol: Three microliter enzyme mix (buffer + 200nM KDM5BDeltaAP final concentration) is dispensed into the assay plate using the BioRAPTR Flying Reagent Dispenser (FRD; […]). Compound (at various final concentration) and control solution is pin transferred to the assay plate using the Kalypsys 1536-pin tool apparatus. The assay plate is incubated for 10 min at room temperature followed by addition of 1uL substrate mix (buffer + 100uM ascorbic acid, 50uM ferrous ammonium sulfate, 12.5uM H3K4Me3, 25uM a-ketoglutarate, 0.25 mM NAD+, 0.25 U/mL formaldehyde dehydrogenase using the FRD yielding a total reaction volume of 4 uL. Initial fluorescence (Read1) is detected using the PerkinElmer ViewLux plate reader equipped with 340 nm excitation and 450 nm emission filters. The final fluorescence (Read2) signal is obtained after 30 min of room temperature incubation. Delta RFU is calculated (Read2 - Read1) and is used to generated dose response curves.
Potency is the fitted concentration of half-maximal effect.

Lysine-specific demethylase 5B (Homo sapiens), sequence (Q9UGL1 whole entry, looked up): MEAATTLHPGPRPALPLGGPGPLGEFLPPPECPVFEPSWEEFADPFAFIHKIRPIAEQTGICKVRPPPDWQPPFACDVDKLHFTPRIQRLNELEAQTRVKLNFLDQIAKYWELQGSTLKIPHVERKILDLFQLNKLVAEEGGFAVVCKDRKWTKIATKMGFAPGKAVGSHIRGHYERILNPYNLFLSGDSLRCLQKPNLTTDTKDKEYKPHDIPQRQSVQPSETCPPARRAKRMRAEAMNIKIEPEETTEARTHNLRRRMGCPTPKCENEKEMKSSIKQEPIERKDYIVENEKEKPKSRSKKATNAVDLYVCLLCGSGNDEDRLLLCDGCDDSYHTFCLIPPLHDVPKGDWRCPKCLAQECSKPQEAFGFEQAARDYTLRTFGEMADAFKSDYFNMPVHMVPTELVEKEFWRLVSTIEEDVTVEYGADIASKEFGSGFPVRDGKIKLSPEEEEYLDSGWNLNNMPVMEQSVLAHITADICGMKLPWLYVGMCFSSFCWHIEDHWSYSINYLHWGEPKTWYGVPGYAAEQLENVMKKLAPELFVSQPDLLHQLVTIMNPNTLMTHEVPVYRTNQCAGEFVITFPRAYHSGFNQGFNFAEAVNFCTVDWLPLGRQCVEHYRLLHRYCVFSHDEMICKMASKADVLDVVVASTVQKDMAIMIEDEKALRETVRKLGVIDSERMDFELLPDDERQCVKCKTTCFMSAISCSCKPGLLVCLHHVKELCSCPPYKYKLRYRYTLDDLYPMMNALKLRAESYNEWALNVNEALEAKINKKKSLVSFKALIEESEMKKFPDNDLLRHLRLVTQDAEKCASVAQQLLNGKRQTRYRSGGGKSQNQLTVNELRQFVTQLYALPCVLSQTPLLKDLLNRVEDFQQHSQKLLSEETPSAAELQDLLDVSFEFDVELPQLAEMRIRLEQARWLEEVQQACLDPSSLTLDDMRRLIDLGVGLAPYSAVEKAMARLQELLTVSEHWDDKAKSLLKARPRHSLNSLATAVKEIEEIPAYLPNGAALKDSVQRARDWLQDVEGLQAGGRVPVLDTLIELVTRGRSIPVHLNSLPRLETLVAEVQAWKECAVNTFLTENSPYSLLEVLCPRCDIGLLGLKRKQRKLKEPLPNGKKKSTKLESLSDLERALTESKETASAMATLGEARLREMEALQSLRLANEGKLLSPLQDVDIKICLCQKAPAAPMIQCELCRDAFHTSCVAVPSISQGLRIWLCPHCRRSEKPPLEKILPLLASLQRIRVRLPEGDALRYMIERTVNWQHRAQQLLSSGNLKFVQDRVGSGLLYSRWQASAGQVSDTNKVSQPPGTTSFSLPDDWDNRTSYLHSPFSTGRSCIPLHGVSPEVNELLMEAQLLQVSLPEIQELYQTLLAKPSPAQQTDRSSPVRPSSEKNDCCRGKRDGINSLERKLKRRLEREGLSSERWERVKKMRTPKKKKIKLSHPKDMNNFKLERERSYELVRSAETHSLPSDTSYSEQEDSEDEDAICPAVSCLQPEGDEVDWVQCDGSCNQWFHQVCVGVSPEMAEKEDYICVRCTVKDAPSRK

Q: Which Potency does the source give for `O=C(Nc1ccc2n(c1=O)C[C@H]1C[C@@H]2CN(C(=O)c2ccccn2)C1)c1ccc(F)cc1` here?
A: inactive

Q: For `Cc1ccc(NC(=O)N(Cc2ccc3c(c2)OCO3)C2CCN(Cc3ccccc3)CC2)cc1F`, which Potency is on record?
A: inactive

Q: For `Cc1nc(-c2ccccc2)cc([C@H]2CN3CC[C@H]2C[C@@H]3CNC2CCOCC2)n1`, which Potency is on record?
A: inactive

Q: For `COc1ccccc1-c1cc([C@H]2CN3CC[C@H]2C[C@@H]3CNC(C)=O)n(C)n1`, which Potency is on record?
A: inactive

Q: With `CCCS(=O)(=O)NC[C@H]1C[C@@H]2CCN1C[C@@H]2c1cc(-c2ccccc2)nc(C)n1` as the compound, how does the Potency read?
A: inactive

Q: Which Potency does the source give for `COc1ccc(-c2cc([C@H]3CN4CC[C@H]3C[C@@H]4CNC(=O)C3CCCCC3)n(C)n2)cc1` here?
A: inactive

Q: For `CC(C)(C)NC(=O)NC(=O)CCl`, which Potency is on record?
A: inactive

Q: For `Cc1nc(C)c(C(=O)N2[C@H]3CC[C@@H]2c2cnc(-c4ccccc4)nc2C3)s1`, which Potency is on record?
A: inactive

Q: With `CN(C)C(=O)Oc1ccc2c(=O)c(-c3ccc(Br)cc3)c(C(F)(F)F)oc2c1` as the compound, how does the Potency read?
A: inactive

Q: For `O=C(c1ccncc1)N1C[C@@H]2C[C@H](C1)c1ccc(C3CCCCC3)c(=O)n1C2`, which Potency is on record?
A: inactive

Q: With `O=C(Nc1ccccc1)N1C[C@@H]2C[C@H](C1)c1c(-c3ccc(Cl)cc3)ccc(=O)n1C2` as the compound, how does the Potency read?
A: inactive

Q: With `CC1(C)NN1CCCCN1NC1(C)C` (stereo not given) as the compound, how does the Potency read?
A: inactive

Q: How did the Potency turn out when `COc1cc2c(cc1Oc1cccc(N(C)C)c1)NC(=O)C21CCN(Cc2ccccn2)CC1` was run?
A: inactive

Q: How did the Potency turn out when `O=C(COc1ccccc1)N1C[C@@H]2C[C@H](C1)c1c(-c3ccccc3F)ccc(=O)n1C2` was run?
A: inactive

Q: `C=C[C@H]1CN2CC[C@H]1C[C@@H]2CNCc1ccc(C(F)(F)F)cc1` was tested. Which Potency did it give?
A: inactive

Q: Which Potency does the source give for `COc1ccc(-c2cc([C@H]3CN4CC[C@H]3C[C@@H]4COC(=O)NC(C)C)nc(C)n2)cc1` here?
A: 28.2 µM (active)

Q: Which Potency does the source give for `COC1CN(c2ccc(C)cc2)C12CCNCC2` (stereo not given) here?
A: inactive

Q: How did the Potency turn out when `CCOC(=O)c1c(C)n(Cc2ccccc2Cl)c2ccc(O)cc12` was run?
A: inactive

Q: With `Cn1nc(-c2cccs2)cc1[C@H]1CN2CC[C@H]1C[C@@H]2CNC(=O)Nc1ccccc1` as the compound, how does the Potency read?
A: inactive

Q: Which Potency does the source give for `COc1ccccc1-c1cc([C@H]2CN3CC[C@H]2C[C@@H]3CNC(=O)c2ccco2)nc(C)n1` here?
A: 31.6 µM (active)

Q: How did the Potency turn out when `c1ccc(CCN2CCC3(CC2)OCCO3)cc1` was run?
A: inactive

Q: How did the Potency turn out when `Cc1ccc(C(=O)N2[C@H]3CC[C@@H]2c2cnc(-c4ccccc4)nc2C3)c(C)c1` was run?
A: inactive

Q: For `O=C(NC1CCCCC1)N1C[C@@H]2C[C@H](C1)c1c(-c3ccccc3F)ccc(=O)n1C2`, which Potency is on record?
A: inactive

Q: With `O=C(Nc1ccc(Cl)cc1)N1C[C@@H]2C[C@H](C1)c1c(-c3ccccc3F)ccc(=O)n1C2` as the compound, how does the Potency read?
A: inactive

Q: For `Cc1ccccc1-c1ccc2n(c1=O)C[C@H]1C[C@@H]2CN(C(=O)CSCC(=O)O)C1`, which Potency is on record?
A: 39.8 µM (active)

Q: With `Cc1ccc(CN2CCC3(CCNCC3)C2)c(O)c1` as the compound, how does the Potency read?
A: inactive

Q: How did the Potency turn out when `CC(=O)Nc1ccc(-c2ccc3n(c2=O)C[C@H]2C[C@@H]3CN(C3CCN(C)CC3)C2)cc1` was run?
A: 39.8 µM (active)

Q: Which Potency does the source give for `COc1ccc(-c2cc([C@H]3CN4CC[C@H]3C[C@@H]4CNC(=O)C3CC3)n(C)n2)cc1OC` here?
A: inactive

Q: For `COc1ccc(C(=O)NC[C@H]2C[C@@H]3CCN2C[C@@H]3c2cc(-c3ccccc3)nn2C)cc1`, which Potency is on record?
A: inactive

Q: With `Cc1nc(-c2ccc(C(F)(F)F)cc2)cc([C@H]2CN3CC[C@H]2C[C@@H]3CNC(=O)c2ccco2)n1` as the compound, how does the Potency read?
A: inactive

Q: For `Cc1ccc(C(=O)NC[C@H]2C[C@@H]3CCN2C[C@@H]3c2cc(-c3ccco3)nc(C)n2)cc1`, which Potency is on record?
A: 39.8 µM (active)

Q: Which Potency does the source give for `Cc1nc(-c2ccc(N(C)C)cc2)cc([C@H]2CN3CC[C@H]2C[C@@H]3CNC(=O)C2CCC2)n1` here?
A: 39.8 µM (active)

Q: With `COc1ccccc1-c1cc([C@H]2CN3CC[C@H]2C[C@@H]3CNC(=O)c2ccco2)n(C)n1` as the compound, how does the Potency read?
A: inactive

Q: `CCCS(=O)(=O)N1C[C@@H]2C[C@H](C1)c1ccc(-c3ccccc3C)c(=O)n1C2` was tested. Which Potency did it give?
A: 39.8 µM (active)

Q: For `COc1ccc(/C=C\[N+](=O)[O-])c(OC)c1`, which Potency is on record?
A: inactive
